Results filed as inconclusive are left out. Unmarked numbers belong to inactive results. The source made the active and inactive calls. Calls follow the shape of the dose curve; as a rule, active = well fitted curve in the direction sought with a large enough effect; inconclusive = small, poorly fitted or top-dose-only effect, or another doubt; inactive = no such curve, though single readings can be large; an effect the other way counts as inactive or inconclusive.
assay: qHTS for differential inhibitors of proliferation of Plasmodium falciparum line GB4 (AID 1816); details: Potency: Plasmodium falciparum GB4 proliferation inhibition; series mostly up to 28.7 µM; activity change, negative = inhibition: at the top concentration;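 also: parasite growth measured after 72 h incubation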;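 as to activity change, negative = inhibition: 0% = vehicle DMSO and -100% = reference inhibitor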
Potency is read from the fitted curve at half-maximal effect.

SMILES	activity change, negative = inhibition	Potency
O=C(O)[C@@H]1C[C@H](C(=O)O)N1	-7.41%	
CC(=O)N[C@H](C(=O)O)C(C)(C)SN=O	-4.85%	
NC(=O)C(=O)O	-7.67%	
C[N+](C)(CCCCCC[N+](C)(C)CCCN1C(=O)c2cccc3cccc(c23)C1=O)CCCN1C(=O)c2cccc3cccc(c23)C1=O		0.316 µM (active)
NCCCCC(=O)O	-2.37%	
C[C@@H](CN1CCC(Cc2ccccc2)CC1)[C@@H](O)c1ccc(O)cc1		14.1 µM (active)
NCCSSCCN	-15.7%	

assay: qHTS for differential inhibitors of proliferation of Plasmodium falciparum line 3D7 (AID 1876);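 as to activity, negative = inhibition: parasite growth measured after three days of culture; 0% = vehicle wells and -100% = reference inhibitor wells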; details: P. falciparum 3D7 proliferation inhibition; series mostly up to 28.7 µM; activity, negative = inhibition: at the top concentration

SMILES	activity, negative = inhibition	Potency
CC1(C)CCC=[N+]1[O-]	-8.2%	
CC12C(=O)OC(=O)C1(C)C1CCC2O1 (centres undefined)		3.16 µM (active)
COc1cc(C(O)CO)ccc1OS(=O)(=O)O (centres undefined)	-8.09%	
COc1ccccc1CNCCCCCCNCCCCCCCCNCCCCCCNCc1ccccc1OC		0.891 µM (active)
O=C(Nc1cccc(C(=O)Nc2ccc(S(=O)(=O)O)c3cc(S(=O)(=O)O)cc(S(=O)(=O)O)c23)c1)Nc1cccc(C(=O)Nc2ccc(S(=O)(=O)O)c3cc(S(=O)(=O)O)cc(S(=O)(=O)O)c23)c1	3.83%	
COc1cc2nc(N3CCN(C(=O)OCc4ccccc4)C(C(=O)NC(C)(C)C)C3)nc(N)c2cc1OC (centres undefined)		3.16 µM (active)
O=c1[nH]c2cc([N+](=O)[O-])c([N+](=O)[O-])cc2[nH]c1=O	-7.91%	
O=S(=O)(c1cccc2c(I)cccc12)N1CCCNCC1	5.19%	
O=C(O)[C@@H]1C[C@@H](C(=O)O)N1	-7.78%	
N#C/C(=C\c1ccc(O)c(O)c1)C(=O)NCc1ccccc1		10 µM (active)
CCCCCCCCCCCCCCCCCC(=O)NCC(COP(=O)([O-])OCC[N+](C)(C)C)OCC (centres undefined)	4.59%	
CN1CCC[C@H]1c1cccnc1	0.251%	
O=C(O)c1cc(=O)c2c(Cl)cc(Cl)cc2[nH]1	-0.374%	
O=C(Nc1ccccc1)c1cc([N+](=O)[O-])ccc1Cl		11.2 µM (active)
CCCN(CC1CC1)c1nc(C)nc(Nc2c(Cl)cc(Cl)cc2Cl)c1Cl		2.82 µM (active)
Fc1ccc(C(OCCCc2cnc[nH]2)c2ccc(F)cc2)cc1		1.26 µM (active)
O=C(O)[C@@H]1C[C@H](C(=O)O)N1	-6.01%	
CC(=O)N[C@H](C(=O)O)C(C)(C)SN=O	0.717%	
NC(=O)C(=O)O	4.19%	
C[N+](C)(CCCCCC[N+](C)(C)CCCN1C(=O)c2cccc3cccc(c23)C1=O)CCCN1C(=O)c2cccc3cccc(c23)C1=O		0.0631 µM (active)
NCCCCC(=O)O	6.02%	

assay: qHTS for differential inhibitors of proliferation of Plasmodium falciparum line D10 (AID 1877); details: series mostly up to 28.7 µM; activity change, negative = inhibition: at the top concentration;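 also: parasites grown with compound for 72 h before DNA staining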;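 as to activity change, negative = inhibition: plate controls were vehicle wells for no effect and reference inhibitor wells for full effect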

SMILES	Potency	activity change, negative = inhibition
Oc1cc2c(cc1O)CN(C(=S)NCCc1ccc(Cl)cc1)CCC2	12.6 µM (active)	
CC1(C)CCC=[N+]1[O-]		-3.22%
CC12C(=O)OC(=O)C1(C)C1CCC2O1 (centres undefined)	2.24 µM (active)	
COc1cc(C(O)CO)ccc1OS(=O)(=O)O (centres undefined)		-16.7%
COc1ccccc1CNCCCCCCNCCCCCCCCNCCCCCCNCc1ccccc1OC	2.24 µM (active)	
O=C(Nc1cccc(C(=O)Nc2ccc(S(=O)(=O)O)c3cc(S(=O)(=O)O)cc(S(=O)(=O)O)c23)c1)Nc1cccc(C(=O)Nc2ccc(S(=O)(=O)O)c3cc(S(=O)(=O)O)cc(S(=O)(=O)O)c23)c1		-8.22%
COc1cc2nc(N3CCN(C(=O)OCc4ccccc4)C(C(=O)NC(C)(C)C)C3)nc(N)c2cc1OC (centres undefined)	10 µM (active)	
O=c1[nH]c2cc([N+](=O)[O-])c([N+](=O)[O-])cc2[nH]c1=O		-30.2%
O=S(=O)(c1cccc2c(I)cccc12)N1CCCNCC1		-2.42%
O=C(O)[C@@H]1C[C@@H](C(=O)O)N1		-22.1%
N#C/C(=C\c1ccc(O)c(O)c1)C(=O)NCc1ccccc1	17.8 µM (active)	
CCCCCCCCCCCCCCCCCC(=O)NCC(COP(=O)([O-])OCC[N+](C)(C)C)OCC (centres undefined)	14.1 µM (active)	
CN1CCC[C@H]1c1cccnc1		-9.19%
O=C(O)c1cc(=O)c2c(Cl)cc(Cl)cc2[nH]1		-16.2%
O=C(Nc1ccccc1)c1cc([N+](=O)[O-])ccc1Cl	11.2 µM (active)	
CN1CCc2cc(O)c(O)cc2C(c2ccccc2)C1 (centres undefined)	12.6 µM (active)	
CC(C)NCC(O)COc1cccc2ccccc12 (centres undefined)	11.2 µM (active)	
CCCN(CC1CC1)c1nc(C)nc(Nc2c(Cl)cc(Cl)cc2Cl)c1Cl	3.98 µM (active)	
Fc1ccc(C(OCCCc2cnc[nH]2)c2ccc(F)cc2)cc1	5.01 µM (active)	
O=C(O)[C@@H]1C[C@H](C(=O)O)N1		-14.1%
CC(=O)N[C@H](C(=O)O)C(C)(C)SN=O		-8.5%
NC(=O)C(=O)O		-10.3%
C[N+](C)(CCCCCC[N+](C)(C)CCCN1C(=O)c2cccc3cccc(c23)C1=O)CCCN1C(=O)c2cccc3cccc(c23)C1=O	0.631 µM (active)	
NCCCCC(=O)O		-1.79%
NCCSSCCN		-5.75%

assay: qHTS for differential inhibitors of proliferation of Plasmodium falciparum line Dd2 (AID 1882); details: Potency: Plasmodium falciparum Dd2 proliferation inhibition; series mostly up to 28.7 µM; activity change, negative = inhibition: at the top concentration; also: nearly all actives have a fitted effect of over 65% in size;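 as to activity change, negative = inhibition: plate controls were DMSO vehicle for no effect and 0.29 µM artemisinin for full effect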
Outline: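 Dd2-infected erythrocytes (0.3% parasitemia, 2.5% hematocrit final) incubated with compound 72 h at 37 C, 5% CO2; lysed with saponin/Triton buffer containing SYBR Green I, incubated overnight in the dark, then read by fluorescence (485/535 nm). Normalized to 0.29 uM artemisinin and DMSO.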

SMILES	activity change, negative = inhibition	Potency
COc1cc(C(O)CO)ccc1OS(=O)(=O)O (centres undefined)	-2.47%	
O=C(Nc1cccc(C(=O)Nc2ccc(S(=O)(=O)O)c3cc(S(=O)(=O)O)cc(S(=O)(=O)O)c23)c1)Nc1cccc(C(=O)Nc2ccc(S(=O)(=O)O)c3cc(S(=O)(=O)O)cc(S(=O)(=O)O)c23)c1	-9.02%	
O=c1[nH]c2cc([N+](=O)[O-])c([N+](=O)[O-])cc2[nH]c1=O	-28.3%	
CCCCCCCCCCCCCCCCCC(=O)NCC(COP(=O)([O-])OCC[N+](C)(C)C)OCC (centres undefined)	1.4%	
O=C(Nc1ccccc1)c1cc([N+](=O)[O-])ccc1Cl	-19.5%	
Fc1ccc(C(OCCCc2cnc[nH]2)c2ccc(F)cc2)cc1		8.91 µM (active)
O=C(O)[C@@H]1C[C@H](C(=O)O)N1	2.1%	
NC(=O)C(=O)O	2.38%	
C[N+](C)(CCCCCC[N+](C)(C)CCCN1C(=O)c2cccc3cccc(c23)C1=O)CCCN1C(=O)c2cccc3cccc(c23)C1=O		2.24 µM (active)
NCCCCC(=O)O	-4.72%	
NCCSSCCN	7.24%	

From PubChem BioAssay (NCATS)
